{"source": "PubChem BioAssay (NCATS)", "note": "Inconclusive results are not listed. Entries that show only a call come without a potency. Activity calls are given as the source filed them. Calls come from the whole dose curve; as a rule, active = well fitted inhibition curve with a large enough effect; inconclusive = small, poorly fitted or top-dose-only effect; inactive = flat fitted curve, though single readings scatter. Where a SMILES comes first, the peptide text is derived from it. [ ]: non-standard residue; d: D form. The star is where a group is joined. Benzoyl(4-tBu) = CC(C)(C)c1ccc(C(=O)*)cc1; Lys(Et2) = CCN(CC)CCCC[C@H](N)C(=O)O"}
{"molecular_target": "Glutathione peroxidase 1 (Homo sapiens) (UniProt P07203)", "sequence (P07203 whole entry, looked up)": "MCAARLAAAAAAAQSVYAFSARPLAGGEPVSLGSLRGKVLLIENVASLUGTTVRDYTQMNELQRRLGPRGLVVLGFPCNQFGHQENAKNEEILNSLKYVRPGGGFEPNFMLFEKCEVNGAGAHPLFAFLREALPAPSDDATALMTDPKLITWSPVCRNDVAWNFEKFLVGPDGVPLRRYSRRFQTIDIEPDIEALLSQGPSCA", "assay": "Primary qHTS Assay for Inhibitors of Recombinant Selenoprotein Glutathione Peroxidase 1 (GPX1) (AID 1845191); note: nearly all actives have a fitted effect of over 65% in size; note: potency is the fitted concentration of half-maximal effect", "conditions": "recombinant GPX1, GR-coupled NADPH fluorescence, 15 min; series mostly up to 48.8 µM", "excerpt": "Assay Provider: Elias S.J. Arner MD PhD.\nDepartment of Medical Biochemistry and Biophysics\nKarolinska Institutet, Solna, Stockholm, Sweden\nSelenoprotein glutathione peroxidases (GPX), like the ubiquitously expressed GPX1 and the ferroptosis modulator GPX4, enact their antioxidant activities by reducing hydroperoxides using glutathione. […] GPX1 and GPX4 inhibitors have thus shown promise as anti-cancer agents. Existing inhibitors are often promiscuous, or modulate GPX activity only indirectly, so novel direct inhibitors identified through screening against GPX1 and GPX4 could be valuable. Here, we developed optimized glutathione reductase (GR)-coupled GPX assays for the biochemical high-throughput screen (HTS) of almost 12,000 compounds with known mechanisms of action. Initial hits were triaged using a GR counter-screen, assessed for isoform specificity using a separate GPX2 assay, and were assessed for general selenocysteine-targeting activity using a thioredoxin reductase (TXNRD1) assay. With this suite of assays, we identified novel GPX1/GPX2- and GPX4-specific inhibitors and can here present a validated pipeline for future discovery research for selenoprotein-targeting agents.\nSEQUENCE No. (e.g., 1, 2, 3, etc.); […] (e.g., Cells, Incubation, Reagent, etc.); VALUE; DESCRIPTION.\n1; Reagent 1; 3 uL; GPx1 enzyme or no enzyme control in 1536-well, black, solid Greiner assay plate.\n2; Compound; 25 nL; Kalypsis pin tool (Wako USA) equipped with a 1536-well pin head.\n3; Incubation; 30 min; room temperature.\n4; Reagent 2; 1 uL; 10 nM GPX1, 1 mM GSH, 0.5 mM CHP, 0.5 mM NADPH, 100 nM GR, 0.01% BSA substrate\n5; Detection; Fluorescence; ViewLux microplate reader, excitation 340 nm and emission 450 nm.\n6; Incubation; 15 min; room temperature.\n7; Detection; Fluorescence; ViewLux microplate reader, excitation 340 nm and emission 450 nm.\nNOTES (numbers refer to Sequence numbers above)\n1. 3 uL of 16.66 nM GPX1 and 0.016% BSA in assay buffer (50 mM Tris-HCl, 2 mM EDTA (pH 7.5), 150 mM NaCl) was added to columns 3-48 of 1536-well assay plates using a BioRAPTR Flying Reagent Dispenser (Let's Go Robotics (LGR), Carlsbad, CA). A no-enzyme control (0.01% BSA in TES assay buffer) was added to columns 1-2.\n2. 25 nL of test compounds and DMSO controls were added to each well with a pin tool (Kalypsys).\n3. The assay plates were incubated for 30 minutes at room temperature.\n4. 1 uL of master mix (500 nM glutathione reductase (GR), 5 mM reduced glutathione (GSH), 2.5 mM NADPH in assay buffer) was added. 1 uL of cumene hydroperoxide (CHP) ([2.5 mM] in 50% EtOH) was then added within 5 minutes to initiate the reaction. Final concentrations were: 10 nM GPX1, 1 mM GSH, 0.5 mM CHP, 0.5 mM NADPH, 100 nM GR, 0.01% BSA.\n5. Initial fluorescence readout (t=0) at 340/450 nm was measured using a ViewLux multimodal detector (PerkinElmer, Waltham, MA).\n7. Endpoint fluorescence readout (t=15) at 340/450 nm was measured 15 min after room temperature incubation."}
{"smiles": "COc1ccc2[nH]c3c(c2c1)CCN[C@]31CS[C@@H]2c3c(OC(C)=O)c(C)c4c(c3[C@H](COC1=O)N1[C@@H]2[C@H]2c3c(cc(C)c(OC)c3O)C[C@@H]([C@@H]1O)N2C)OCO4", "outcome": "inactive [at 9.52 µM]"}
{"smiles": "O=c1[nH]nc2c3c(cccc13)NC(CN1Cc3ccccc3C1)=N2", "Potency": "inactive"}
{"smiles": "CN1C[C@@H]2c3ccccc3Oc3ccc(Cl)cc3[C@H]2C1", "Potency": "inactive"}
{"smiles": "Nc1nccc(-c2c(-c3ccc(F)cc3)ncn2C2CCN(Cc3ccon3)CC2)n1", "Potency": "inactive"}
{"smiles": "C=CCNC1=C2CC(C)CC(OC)C(O)C(C)/C=C(\\C)C(OC(N)=O)C(OC)/C=C/C=C(\\C)C(=O)NC(=CC1=O)C2=O", "note": "(stereo not given)", "Potency": "inactive"}
{"smiles": "C=C1CCC2[C@](C)(CO)C(O)CC[C@]2(C)C1C/C=C1/C(=O)OCC1O", "note": "(stereo not given in full)", "Potency": "inactive"}
{"smiles": "NC(=S)N/N=C/c1ncccc1N", "Potency": "inactive"}
{"smiles": "NC1=N[C@@]2(c3cc(NC(=O)c4ccc(F)cn4)ccc3F)COC[C@H]2CS1", "Potency": "inactive"}
{"smiles": "COc1cc2c3c(n(CCCN4CCOCC4)c(=O)c2cc1OC)-c1cc2c(cc1C3=O)OCO2", "Potency": "inactive"}
{"smiles": "CN(C)CCN1C(=O)c2cccc3cc(NC(N)=O)cc(c23)C1=O", "Potency": "inactive"}
{"smiles": "C[C@H](CCC(=O)O)[C@H]1CC[C@H]2[C@@H]3[C@@H](O)C[C@@H]4C[C@H](O)CC[C@]4(C)[C@H]3CC[C@]12C", "Potency": "inactive"}
{"smiles": "O=C(CCCc1ccc2cccnc2n1)NCc1cc(-c2ccc(F)c(C(F)(F)F)c2)no1", "Potency": "inactive"}
{"smiles": "O=C(Nc1cccc(C(F)(F)F)c1)c1cccc2cc(Oc3cc(CO)ncn3)ccc12", "Potency": "inactive"}
{"smiles": "CCN(CC)CCCC[C@H](NC(=O)[C@H](CC(C)C)NC(=O)[C@H](C)NC(=O)[C@H](Cc1ccccc1)NC(=O)c1ccc(C(C)(C)C)cc1)C(=O)N[C@@H](CO)C(=O)OC", "note": "({Benzoyl(4-tBu)}-FAL[Lys(Et2)]S-OMe)", "Potency": "inactive"}
{"smiles": "CC(C)C[C@H](NC(=O)[C@H](Cc1ccccc1)NC(=O)OCc1ccccc1)C(=O)C=O", "Potency": "inactive"}
{"smiles": "C[C@H]1CNC(=O)c2cnn3ccc(nc23)N[C@H](C)c2cc(F)ccc2O1", "Potency": "inactive"}
{"smiles": "COc1nc(N)nc2c1ncn2C1OC(CO)C(O)C1O", "note": "(stereo not given)", "Potency": "inactive"}
{"smiles": "O=C([O-])C[O-].[Pt+2]", "Potency": "inactive"}
{"smiles": "O=C(/C=C\\n1cnc(-c2cc(C(F)(F)F)cc(C(F)(F)F)c2)n1)NNc1cnccn1", "Potency": "inactive"}
{"smiles": "CO[C@@H]1[C@@H](O)[C@H](O)[C@@H](n2c3c(Cl)cccc3c3c4c(c5c6cccc(Cl)c6[nH]c5c32)C(=O)NC4=O)O[C@H]1CO", "Potency": "inactive"}
{"smiles": "CN1CCN(C(=O)[C@H]2[C@@H](C(=O)O)[C@H]3CC[C@@H]2O3)CC1", "outcome": "inactive [at 9.52 µM]"}
{"smiles": "CN(C(=O)c1cn2c(-c3ccc(C(F)(F)F)cc3)cnc2cn1)c1ccc(C#N)cc1", "Potency": "inactive"}
{"smiles": "C=CC(=O)N1C[C@H](Nc2ncnc3[nH]ccc23)CC[C@@H]1C", "Potency": "inactive"}
{"smiles": "COc1cc2c(Oc3ccc4[nH]c(C)cc4c3F)ccnc2cc1OCC1(N)CC1", "Potency": "inactive"}
{"smiles": "O=S(=O)(Nc1ccc(-c2cccnc2)c2cccnc12)c1cccc(C(F)(F)F)c1", "Potency": "inactive"}
{"smiles": "Cc1cc(-c2cnn3c(NCC4CC(C)(O)C4)cc(Oc4cccnc4)nc23)ccc1C(=O)NC1CC1", "note": "(stereo not given)", "outcome": "inactive [at 4.49 µM]"}
{"smiles": "OC[C@H]1NC[C@@H](O)[C@@H](O)[C@@H]1O", "Potency": "inactive"}
{"smiles": "CC(=O)N1CCN(c2ccc(NC(=O)Cc3cnc(-c4ccnc(F)c4)c(C)c3)nc2)CC1", "Potency": "inactive"}
{"smiles": "Cc1cc(C)c2c(c1)[C@@H](N(Cc1cc(C(F)(F)F)cc(C(F)(F)F)c1)c1nnn(C)n1)CCCN2CC1CCC(C(=O)O)CC1", "note": "(stereo not given in full)", "Potency": "inactive"}
{"smiles": "C=CCN(/C=C1\\C(=O)O[C@@H](COC)[C@]2(C)C1=C(O)C(=O)C1=C2[C@@H](OC(C)=O)C[C@]2(C)C(=O)CC[C@H]12)CC=C", "Potency": "inactive"}
{"smiles": "COC1CCC(N2C(=O)CNc3ncc(-c4ccc(C(C)(C)O)nc4)nc32)CC1", "note": "(stereo not given)", "Potency": "4.59 µM (active)"}
{"smiles": "CC1(C)S[C@H]2[C@H](NC(=O)[C@@H](N)c3ccc(O)cc3)C(=O)N2[C@H]1C(=O)O", "Potency": "inactive"}
{"smiles": "CCCN(CCC)C(=O)C1=Cc2ccc(-c3ccc(C(=O)N4CCCC4)cc3)cc2N=C(N)C1", "Potency": "inactive"}
{"smiles": "CN(C)C(N)=NC(=N)N", "Potency": "inactive"}
{"smiles": "CCN(CC)CCNc1ccc(C)c2sc3ccccc3c(=O)c12", "Potency": "inactive"}
{"smiles": "C=CC(=O)Nc1cc(N2CCN(CC)CC2)ccc1Nc1cc(N(C)C(=O)Nc2c(Cl)c(OC)cc(OC)c2Cl)ncn1", "Potency": "inactive"}
{"smiles": "CC(C)n1c(=O)cc(N[C@@H](C)c2ccccc2)[nH]c1=O", "Potency": "inactive"}
{"smiles": "CN1CCN(c2ccc3nc(-c4cc(C(C)(C)C)c(OCCCC(=O)NCCCN=[N+]=[N-])c(C(C)(C)C)c4)[nH]c3c2)CC1", "Potency": "inactive"}
{"smiles": "Cc1cc(O)c(-c2ccc([C@@H](C)CN)cc2)c2c1[nH]c(=O)c1sccc12", "Potency": "inactive"}
{"smiles": "COC(=O)[C@H]1[C@@H](O)[C@@]2(O)c3c(OC)cc(O[C@@H]4O[C@@H]([C@@H](O)CO)CO[C@H]4OC)cc3O[C@@]2(c2ccc(OC)cc2)[C@@H]1c1ccccc1", "Potency": "inactive"}
